Structures are written as SMILES. Calls of active or inactive are those of the source.

Homeobox protein Hox-A13 (Mus musculus), sequence (Q62424 whole entry, looked up): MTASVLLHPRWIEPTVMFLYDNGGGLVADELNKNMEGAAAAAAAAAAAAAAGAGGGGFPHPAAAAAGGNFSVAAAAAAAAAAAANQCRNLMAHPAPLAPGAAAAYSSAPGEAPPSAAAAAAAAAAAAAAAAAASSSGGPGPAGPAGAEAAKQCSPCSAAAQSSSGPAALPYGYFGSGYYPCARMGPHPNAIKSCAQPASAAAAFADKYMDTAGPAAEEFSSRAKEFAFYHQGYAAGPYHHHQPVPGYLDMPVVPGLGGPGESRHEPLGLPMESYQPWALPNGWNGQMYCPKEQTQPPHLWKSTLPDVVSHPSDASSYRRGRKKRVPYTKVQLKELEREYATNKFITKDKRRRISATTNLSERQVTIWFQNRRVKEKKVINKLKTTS

Tested on in the first experiment: not listed separately
Put plainly: blood-stage malaria parasite viability loss – strain 3D7, DAPI fluorescence, 100 nL, primary screen (AID 1184).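 Also: parasites grown inside human red blood cells in medium with human serum.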 The note with it: P. falciparum 3D7 growth, 3 d, higher = more signal.
In turn, `Cc1ccc(F)cc1S(=O)(=O)N[C@@H]1CCN(Cc2cccc3[nH]ccc23)C1` showed a z-score of -0.797.

As to `CC(C)C(=C=CC[C@@H](O)c1cccc(OCCO)c1)C[C@@H](O)c1ccccn1`, the z-score was -0.0244.

Take `[N-]=[N+]=NCc1ccccc1[C@H]1OC(c2ccc(OCCCO)cc2)=N[C@@]1(Cc1ccccc1)C(=O)NCCN1CCOCC1`: the z-score is -2.28.

As for `C=CC[C@H](OC(=O)Nc1ccc(SC)cc1)c1ccc(OCCO)cc1`, the z-score worked out at 0.749.

Turning to `CN(C)C(=O)[C@@]1(Cc2ccccc2)COC(c2ccc(OCCCO)cc2)=N1`, the z-score was -0.627.

For the compound `NC(=O)[C@H]1[C@@H]2C(=O)O[C@@H](c3ccccc3)[C@@H](c3ccccc3)N2[C@@H](c2ccc(O)cc2)[C@]12C(=O)Nc1ccc(C#CC3=CCCCC3)cc12`, the z-score was -0.88.

Another experiment concerns the target Homeobox protein Hox-A13 (Mus musculus) (UniProt Q62424). Nature of the experiment: disruptors of Hoxa13 oligonucleotide interaction – biochemical, fluorescence polarization, labeled oligonucleotide, primary screen (AID 1185). The note with it: Hoxa13:DNA binding, 15 min, higher = more signal, called active from +8 up or from −8 down. Background: Fluorescence polarisation rises when a labelled molecule tumbles more slowly, as on binding a larger partner.
As for `COC(=O)[C@@]1(Cc2ccc(F)cc2)[C@H]2c3cc(C(=O)N(C)C)n(Cc4ccc(O)c(OC)c4)c3C[C@H]2CN1C(=O)c1ccccc1`, the z-score was -6.34 (inactive).

`CO[C@H]1O[C@H](CO)[C@@H](OC(=O)Nc2cccc(F)c2)[C@H](OC(=O)Nc2ccccc2-c2ccccc2)[C@H]1OC(=O)Nc1ccccc1-c1ccccc1`: the z-score was -4.36 (inactive).

On to `C=C(CCCC)/C(=C/C[C@H](OC(C)=O)c1ccc(OCCO)cc1)c1cc(C(=O)OC)ccc1OC`, for which the z-score is -3.64 (inactive).

Regarding `COCCCNC(=O)[C@@]1(Sc2ccc(C)cc2)CC(=O)N(Cc2ccccc2Cl)[C@@H]1c1ccc(CO)cc1I`, the z-score was -2.55 (inactive).

With `COc1cccc(/C=C(\C#N)C(=O)Nc2c(C)n(C)n(-c3ccccc3)c2=O)c1`, the z-score was -0.75 (inactive).

`CS(=O)(=O)CCOC(=O)C1=CC(CCCO)=CC(C2CC2)N(Cc2cccc(OC(F)(F)F)c2)C=C1C(=O)OCCS(C)(=O)=O` (stereo unspecified): the z-score was -6.49 (inactive).

Consider `COc1ccc(C#Cc2ccc3c(c2)[C@]2(C(=O)N3)[C@H](C(=O)Nc3nc4ccccc4s3)[C@H]3C(=O)O[C@H](c4ccccc4)[C@H](c4ccccc4)N3[C@@H]2c2ccccc2OCCO)cc1`, for which the z-score was -0.889 (inactive).

Regarding `C=C[C@@H](C)[C@@H](OC(=O)Nc1ccc(SC)cc1)c1ccc(OCCO)cc1`, the z-score was -5.52 (inactive).

Regarding `CC(=O)N1CC(C(O)C2C=CC3C(=O)NC(=O)C3N2Nc2ccc(Cl)cc2Cl)c2ccccc21` (stereo unspecified), the z-score is -4.92 (inactive).

For `CC(C)C[C@@H]1NC(=O)[C@H]2C[C@@H](C(=O)NCCCCCN)[C@@H](c3cccc(OCCO)c3)N2C1=O`, the z-score is -3.68 (inactive).

In the case of `C=C(/C(=C/C[C@@H](OC(C)=O)c1ccc(CO)o1)c1cc(C(=O)OC)ccc1OC)C(C)C`, the z-score is -4.95 (inactive).

In the case of `O=C1OCC=C[C@H]2OC34C=CCN(c5ccc6ccccc6c5)C(=O)[C@H]3N(CCCCCO)C(=O)[C@@H]4[C@@H]12` (stereo partly specified), the z-score was -4.6 (inactive).

`COC(=O)[C@@]1(Cc2ccccc2)[C@H]2c3cc(C(=O)N4CCCC4)n(CCSCCO)c3C[C@H]2CN1C(=O)c1ccccc1`: the z-score was -5.06 (inactive).

With `NC(=O)[C@@H]1[C@H]2C(=O)O[C@H](c3ccccc3)[C@H](c3ccccc3)N2[C@H](c2ccc(OCCO)cc2)[C@@]12C(=O)Nc1ccc(C#CCCO)cc12`, the z-score was -4.88 (inactive).

With `[N-]=[N+]=Nc1ccccc1C[C@]1(C(=O)NCc2ccccc2)COC(c2ccc(OCCCO)cc2)=N1`, the z-score was -5.36 (inactive).

Consider `CN1C(=O)[C@@]2(Cc3ccccc3)N=C(c3ccc(OCCCO)cc3)O[C@H]2c2ccccc21`, for which the z-score is -4.01 (inactive).

With `CCOC(=O)C[C@H]1[C@H](OC(=O)c2ccccc2-c2ccccc2)[C@@H](NC(=O)c2ccc3ccccc3n2)c2cc(OCCCO)ccc2N1C(=O)c1ccccc1`, the z-score is -2.46 (inactive).

As to `Nc1cc(Br)ccc1C(=O)O`, the z-score is 0.686 (inactive).

`C=C(COC)C(=O)CC[C@@H](OC(=O)c1cccnc1)c1ccccc1OCCO`: the z-score was -4.3 (inactive).

As for `CCOC(=O)C1=C[C@@H](c2ccccc2)N(S(=O)(=O)c2ccc(C)cc2)[C@H]1c1ccccc1`, the z-score was 0.0724 (inactive).

Turning to `CC(C)c1ccc(NN2C(C(O)Cc3ccccc3)C=CC3C(=O)N(c4ccccc4)C(=O)C32)cc1` (stereo unspecified), the z-score is -2.98 (inactive).

On to `C=CCC(OC(C)=O)[C@@H]1[C@@H](N(Cc2ccc(-c3cccc(C(F)(F)F)c3)o2)C(=O)Cc2ccc(OC)cc2)c2cc(OCCCO)ccc2N1C(=O)Cc1ccc2ccccc2c1` (stereo partly specified), for which the z-score is -1.9 (inactive).

For `COCCOC(=O)N1C(=O)[C@@]2(c3cc(C#CCNC(N)=O)ccc31)[C@H](c1ccc(O)cc1)N1[C@H](c3ccccc3)[C@H](c3ccccc3)OC(=O)[C@H]1[C@@H]2C(N)=O`, the z-score was -0.531 (inactive).

In the case of `C=CC1c2cc(O)c(OC)cc2CCN1Cc1ccc([N+](=O)[O-])o1` (stereo unspecified), the z-score is -4.18 (inactive).

With `CC(=O)n1cc(C(O)C2C=CC3C(=O)N(c4ccccc4)C(=O)C3N2Nc2ccc(C(C)C)cc2)c2ccccc21` (stereo unspecified), the z-score is -2.7 (inactive).

In the case of `CO[C@H]1O[C@H](CO)[C@@H](OC(=O)c2ccc(Br)cc2)[C@@H]2OC(=O)[C@H](Cc3ccccc3)C/C=C/C[C@@H](Cc3ccccc3)C(=O)O[C@@H]12`, the z-score is -5.27 (inactive).

Turning to `CN(C)CCCC[C@@H]1NC(=O)[C@@H]2C[C@H](C(=O)O)[C@H](c3cccc(OCCO)c3)N2C1=O`, the z-score was -3.07 (inactive).

`CCCCCCCCCCC(O)C1C=CC2C(=O)N(c3ccccc3)C(=O)C2N1Nc1ccccc1F` (stereo unspecified): the z-score is 0.356 (inactive).

As to `C=CCOC(=O)[C@H]1[C@@H]2C(=O)O[C@@H](c3ccccc3)[C@@H](c3ccccc3)N2[C@@H](c2ccc(OCCOC(=O)[C@H]3C[C@H]4C(=O)N[C@@H](CCCCNC(C)=O)C(=O)N4[C@H]3c3cccc(OCCO)c3)cc2)[C@]12C(=O)Nc1ccc(I)cc12`, the z-score is 2.36 (inactive).

For the compound `Cc1ccc(F)cc1S(=O)(=O)N[C@@H]1CCN(Cc2cccc3[nH]ccc23)C1`, the z-score is -3.62 (inactive).

`CC(C)C(=C=CC[C@@H](O)c1cccc(OCCO)c1)C[C@@H](O)c1ccccn1`: the z-score was -5.17 (inactive).

`[N-]=[N+]=NCc1ccccc1[C@H]1OC(c2ccc(OCCCO)cc2)=N[C@@]1(Cc1ccccc1)C(=O)NCCN1CCOCC1`: the z-score was -0.974 (inactive).

Turning to `C=CC[C@H](OC(=O)Nc1ccc(SC)cc1)c1ccc(OCCO)cc1`, the z-score is -6.15 (inactive).

Turning to `CN(C)C(=O)[C@@]1(Cc2ccccc2)COC(c2ccc(OCCCO)cc2)=N1`, the z-score is -6.02 (inactive).

In the case of `NC(=O)[C@H]1[C@@H]2C(=O)O[C@@H](c3ccccc3)[C@@H](c3ccccc3)N2[C@@H](c2ccc(O)cc2)[C@]12C(=O)Nc1ccc(C#CC3=CCCCC3)cc12`, the z-score was -1.08 (inactive).

The values are drawn from PubChem BioAssay.
